# According to PubChem BioAssay (NCATS):
# Records with an inconclusive call do not appear. A number with no mark means an inactive call. Activity calls are given as the source filed them. Calls follow the shape of the dose curve; as a rule, active = well fitted curve in the direction sought with a large enough effect; inconclusive = small, poorly fitted or top-dose-only effect, or another doubt; inactive = no such curve, though single readings can be large; an effect the other way counts as inactive or inconclusive.
# Tested on: OV90
# Experiment: Primary qHTS to identify gynecologic anti-cancer compounds using libraries of approved drugs and bioactive compounds (AID 1345084); also: nearly all actives have a fitted effect of over 55% in size; also: potency is read from the fitted curve at half-maximal effect
# Conditions: Gynecologic cancer cell panel viability, ATPlite luminescence, 48 h; series mostly up to 57.5 µM
# Summary of the method: (§1)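 Five-concentration response, 48 h; readout is ATP-driven luciferase luminescence.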
# % is scaled to controls: 0 for no effect and ±100 for the full control effect.
row,SMILES,Potency
1,COc1ccc(-c2ccc3ncc4c(c3c2)n(-c2ccc(N3CCNCC3)c(C(F)(F)F)c2)c(=O)n4C)cn1,31600 nM (active)
2,Cc1cccc2c1CC[C@H](CN1CCC(c3c(Cl)cccc3Cl)CC1)C[C@@H]2O,inactive
3,CC1(C)CC(=O)c2c(C(F)(F)F)nn(-c3ccc(C(N)=O)c(NC4CCC(O)CC4)c3)c2C1 (stereo not given),316 nM (active)
4,NC1(C(=O)N[C@@H](CCO)c2ccc(Cl)cc2)CCN(c2ncnc3[nH]ccc23)CC1,inactive

# Tested on: PA-1
# Experiment: as above
# Conditions: Gynecologic cancer cell panel viability, ATPlite luminescence, 48 h; series mostly up to 57.5 µM
# Summary of the method: as §1
row,SMILES,Potency
1,COc1ccc(-c2ccc3ncc4c(c3c2)n(-c2ccc(N3CCNCC3)c(C(F)(F)F)c2)c(=O)n4C)cn1,316 nM (active)
2,Cc1cccc2c1CC[C@H](CN1CCC(c3c(Cl)cccc3Cl)CC1)C[C@@H]2O,11200 nM (active)
3,CC1(C)CC(=O)c2c(C(F)(F)F)nn(-c3ccc(C(N)=O)c(NC4CCC(O)CC4)c3)c2C1 (stereo not given),447 nM (active)

# Tested on: Tov-21-G
# Experiment: as above
# Conditions: Gynecologic cancer cell panel viability, ATPlite luminescence, 48 h; series mostly up to 57.5 µM
# Summary of the method: as §1
row,SMILES,Potency
1,COc1ccc(-c2ccc3ncc4c(c3c2)n(-c2ccc(N3CCNCC3)c(C(F)(F)F)c2)c(=O)n4C)cn1,35500 nM (active)
2,Cc1cccc2c1CC[C@H](CN1CCC(c3c(Cl)cccc3Cl)CC1)C[C@@H]2O,inactive
3,CC1(C)CC(=O)c2c(C(F)(F)F)nn(-c3ccc(C(N)=O)c(NC4CCC(O)CC4)c3)c2C1 (stereo not given),355 nM (active)
4,CNC1CCC(N(Cc2cccc(-c3ccncc3)c2)C(=O)c2sc3ccccc3c2Cl)CC1 (stereo not given),inactive
5,NC1(C(=O)N[C@@H](CCO)c2ccc(Cl)cc2)CCN(c2ncnc3[nH]ccc23)CC1,794 nM (active)
6,Fc1ccc(CNc2ncnc3ccc(F)cc23)cc1,inactive

# Tested on: Tov112D
# Experiment: as above
# Conditions: Gynecologic cancer cell panel viability, ATPlite luminescence, 48 h; series mostly up to 57.5 µM
# Summary of the method: as §1
row,SMILES,Potency
1,COc1ccc(-c2ccc3ncc4c(c3c2)n(-c2ccc(N3CCNCC3)c(C(F)(F)F)c2)c(=O)n4C)cn1,15800 nM (active)
2,Cc1cccc2c1CC[C@H](CN1CCC(c3c(Cl)cccc3Cl)CC1)C[C@@H]2O,inactive
3,CNC1CCC(N(Cc2cccc(-c3ccncc3)c2)C(=O)c2sc3ccccc3c2Cl)CC1 (stereo not given),inactive
4,NC1(C(=O)N[C@@H](CCO)c2ccc(Cl)cc2)CCN(c2ncnc3[nH]ccc23)CC1,inactive
5,Fc1ccc(CNc2ncnc3ccc(F)cc23)cc1,inactive

# Tested on: not listed separately
# Experiment: Drug repurposing screens with cells derived from glioblastoma tumor samples (AID 1345199); also: nearly all actives have a fitted effect of over 40% in size
# Conditions: GBM patient neurospheres viability, ATP luminescence, 48 h; at 45.9 µM (top of the series); tumour line B
# Summary of the method: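 Four patient lines of CD133+ GBM neurospheres were screened at several concentrations; hits were retested in those lines plus three slower-growing GBM lines, using 48-hour treatment and ATP-based viability.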
row,SMILES,"activity, negative = cell killing"
1,N#CC(c1ccc(Cl)cc1)c1c(Cl)cc(-n2ncc(=O)[nH]c2=O)cc1Cl (stereo not given),-18.3%
2,O=C(O)c1nc(=O)[nH]c(=O)[nH]1,0.794%
3,CCC(=O)OCC(=O)[C@@]1(OC(=O)CC)[C@@H](C)C[C@@H]2[C@H]3CCC4=CC(=O)C=C[C@]4(C)[C@@]3(F)[C@@H](O)C[C@@]21C,-4.93%
4,CC[C@H]1OC(=O)[C@H](C)[C@@H](O[C@H]2C[C@@](C)(OC)[C@@H](O)[C@H](C)O2)[C@H](C)[C@@H](O[C@@H]2O[C@H](C)C[C@H](N(C)C)[C@H]2O)[C@](C)(O)C[C@H](C)C(=NOCOCCOC)[C@H](C)[C@@H](O)[C@]1(C)O,-8.15%
5,CCC[C@H](N[C@@H](C)C(=O)N1[C@@H]2CCCC[C@H]2C[C@H]1C(=O)O)C(=O)OCC,-14%
6,COc1cc2c(cc1OC)CC(=O)N(CCCN(C)C[C@H]1Cc3cc(OC)c(OC)cc31)CC2,-14.4%
7,CN1CCN2c3ncccc3Cc3ccccc3C2C1 (stereo not given),-0.787%
8,CN1CC(=O)N2C(Cc3c([nH]c4ccccc34)[C@H]2c2ccc3c(c2)OCO3)C1=O (stereo not given in full),-5.44%
9,N#Cc1c(N(CC(=O)O)CC(=O)O)sc(C(=O)O)c1CC(=O)O,-0.252%
10,CC(C)CN(C[C@@H](O)[C@H](Cc1ccccc1)NC(=O)O[C@H]1CO[C@H]2OCC[C@H]21)S(=O)(=O)c1ccc(N)cc1,-11.9%
11,CC(C)(CO)[C@@H](O)C(=O)NCCC(=O)O,1.18%
12,CCCCCCCCCCCCCCCC(=O)O[C@H]1[C@@H](O)[C@@H](O)[C@@H]([C@H](NC(=O)[C@@H]2C[C@@H](CCC)CN2C)[C@H](C)Cl)O[C@@H]1SC,-20%

# Same assay, conditions: GBM patient neurospheres viability, ATP luminescence, 48 h; at 45.9 µM (top of the series); tumour line D
row,SMILES,"activity, negative = cell killing"
1,O=C(O)c1nc(=O)[nH]c(=O)[nH]1,6.49%
2,CC[C@H]1OC(=O)[C@H](C)[C@@H](O[C@H]2C[C@@](C)(OC)[C@@H](O)[C@H](C)O2)[C@H](C)[C@@H](O[C@@H]2O[C@H](C)C[C@H](N(C)C)[C@H]2O)[C@](C)(O)C[C@H](C)C(=NOCOCCOC)[C@H](C)[C@@H](O)[C@]1(C)O,4.24%
3,CCC[C@H](N[C@@H](C)C(=O)N1[C@@H]2CCCC[C@H]2C[C@H]1C(=O)O)C(=O)OCC,-19.1%
4,COc1cc2c(cc1OC)CC(=O)N(CCCN(C)C[C@H]1Cc3cc(OC)c(OC)cc31)CC2,-19.2%
5,CN1CCN2c3ncccc3Cc3ccccc3C2C1 (stereo not given),-14.6%
6,CN1CC(=O)N2C(Cc3c([nH]c4ccccc34)[C@H]2c2ccc3c(c2)OCO3)C1=O (stereo not given in full),-11.4%
7,N#Cc1c(N(CC(=O)O)CC(=O)O)sc(C(=O)O)c1CC(=O)O,0.729%
8,CC(C)CN(C[C@@H](O)[C@H](Cc1ccccc1)NC(=O)O[C@H]1CO[C@H]2OCC[C@H]21)S(=O)(=O)c1ccc(N)cc1,-22.5%
9,CC(C)(CO)[C@@H](O)C(=O)NCCC(=O)O,-3.38%
10,CCCCCCCCCCCCCCCC(=O)O[C@H]1[C@@H](O)[C@@H](O)[C@@H]([C@H](NC(=O)[C@@H]2C[C@@H](CCC)CN2C)[C@H](C)Cl)O[C@@H]1SC,-15.1%
